Shown are actives, neighbours in structure and some others; about 3% of the full set was active somewhere.
PAFAH1B3 FP inh: PAFAH1B3 (human) inhibition | Q15102 | recombinant PAFAH1B3, FP-rhodamine probe, fluorescence polarization | inhibition, % at 3.39 µM | 340,000 compounds, 0.28% hits;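 active = inhibition above the screen-wide average of all tested compounds plus 3 SD, cut at about 25% in these data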;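 note: 0% = enzyme with DMSO only and 100% = wells lacking PAFAH1B3 protein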
PAFAH2 inh: PAFAH2 (human) inhibition; inhibition, % at 3.39 µM; recombinant PAFAH2, FP-rhodamine activity probe, fluorescence polarization; Q99487; 340,000 compounds, 0.99% hits;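 active = inhibition above the mean over all tested compounds plus 3 SD, cut at about 30% in these data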;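 note: inhibitors block probe labeling of enzyme so polarization drops; 0% = enzyme with DMSO and 100% = wells lacking PAFAH2 protein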
PAFAH1B2 inh: blocks human PAF acetylhydrolase 1b catalytic subunit 2; recombinant PAFAH1B2, FP-rhodamine activity probe, fluorescence polarization; P68402; inhibition, % at 3.39 µM; 340,000 compounds, 1.2% hits;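 active = inhibition above the mean of all tested compounds plus 3 SD, cut at about 24% in these data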;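 note: 0% = enzyme with DMSO and 100% = wells lacking PAFAH1B2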
ATG4B inhibitor: blocks human ATG4B protease cleavage of LC3 substrate; Q9Y4P1; ATG4B cleavage of LC3-PLA2, NBD-HPC fluorescence, 1 h; inhibition, % at 8.33 µM; 340,000 compounds, 0.51% hits; in the data active = inhibition above about 40%
DAGLB inhibitor: blocks human DAGLB lipase activity | Q8NCG7 | HEK293T DAGLB membrane lysate, EnzChek fluorogenic substrate | inhibition, % at 5.17 µM | 340,000 compounds, 0.059% hits; in the data active = inhibition above about 34%;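 note: 0% = enzyme with vehicle and 100% = wells lacking enzyme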
pPAFAH inh: inhibitors of human plasma PAF acetylhydrolase (pPAFAH); Q13093; recombinant pPAFAH, FP-rhodamine probe fluorescence polarization; inhibition, % at 3.39 µM; 330,000 compounds, 1.5% hits; AID 463082;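 active = inhibition above the mean inhibition across the screen plus 3 SD, cut at about 25% in these data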;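 note: inhibitors block binding of the rhodamine activity-based probe so polarization drops; 0% = enzyme with DMSO and 100% = wells lacking pPAFAH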
Target sequence (Q13093 whole entry, looked up): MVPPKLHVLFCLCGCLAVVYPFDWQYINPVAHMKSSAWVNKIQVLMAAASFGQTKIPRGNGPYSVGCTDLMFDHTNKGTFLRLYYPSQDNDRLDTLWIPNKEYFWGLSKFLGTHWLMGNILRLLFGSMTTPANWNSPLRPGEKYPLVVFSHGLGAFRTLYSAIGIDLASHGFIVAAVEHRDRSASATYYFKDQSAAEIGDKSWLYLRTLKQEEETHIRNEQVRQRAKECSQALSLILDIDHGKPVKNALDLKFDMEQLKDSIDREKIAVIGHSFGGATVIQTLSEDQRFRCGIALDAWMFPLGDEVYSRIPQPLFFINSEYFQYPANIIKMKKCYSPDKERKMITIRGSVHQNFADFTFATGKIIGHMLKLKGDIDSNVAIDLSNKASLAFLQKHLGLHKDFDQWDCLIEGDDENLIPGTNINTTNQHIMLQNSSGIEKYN
pPAFAH FP conf: confirmation of human plasma PAF acetylhydrolase (pPAFAH) inhibitors; shares compounds with pPAFAH inh; recombinant pPAFAH, FP-Rh probe fluorescence polarization; inhibition, % at 3.39 µM; 2,300 compounds, 72% hits; AID 463230;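 active = mean inhibition of the triplicate above the hit cutoff set for the earlier primary screen, cut at about 25% in these data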;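 note: 0% = enzyme with DMSO and 100% = wells lacking pPAFAH enzyme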
Starred values were filed as active, the others as inactive; . = no result shown.

SMILES	PAFAH1B3 FP inh	PAFAH2 inh	PAFAH1B2 inh	ATG4B inhibitor	DAGLB inhibitor	pPAFAH inh	pPAFAH FP conf
O=C(c1ccc2c(c1)ncn2C1CCCCCC1)N1CCC2(CC1)OCCO2	1	6	2	-14	-1	5	.
O=C(COC(=O)Cc1ccccc1)NC12CC3CC(CC(C3)C1)C2	3	55*	10	-13	0	35*	41*
COc1ccc(CC2NCC(O)C2OC(C)=O)cc1 (centres undefined)	9	2	5	-6	0	.	.
O=c1[nH]c(=O)n(-c2cccc(F)c2)c(O)c1/C=C1\C=Nc2ccccc21	20	-4	25*	3	2	3	.
CC(=NNC(=S)N1CC2CCC(CC2)C1)c1nccs1	5	12	3	3	10	.	.
COc1ccc(Cn2c(O)c(/C=N/NC(=O)c3ccccc3O)c(=O)[nH]c2=O)cc1	20	18	23	-9	10	27*	.
CN(C)[C@@H]1C(=O)C(C(N)=O)=C(O)[C@@]2(O)C(=O)C3=C(O)c4c(O)cccc4[C@@](C)(O)[C@H]3[C@H](O)[C@@H]12	57*	64*	35*	13	3	82*	75*
CNC1(c2ccc(F)cc2)CCCCC1	9	0	1	6	-1	.	.
CCN(CC)c1ccc(N=Cc2c(O)[nH]c(=O)[nH]c2=O)cc1	5	11	1	3	2	45*	3
CC1CC(OP(O)(=S)c2ccc(N(C)C)cc2NC(=O)c2cccs2)CC(C)(C)C1 (centres undefined)	10	18	40*	-24	4	7	.
CCOC(=O)c1c(NC(=O)c2c(N)n(CCCOC)c3nc4ccccc4nc23)sc2c1CCCC2	16	2	2	-12	2	5	.
Nc1ccc2cc(Br)ccc2c1	3	5	54*	0	2	8	.
CCOc1ccc(-n2c(O)c(C=Nc3ccc(N(CC)CC)cc3)c(=O)[nH]c2=O)cc1	7	3	3	-8	2	3	.
N#CC1C(C#N)C2CCC1C1C2N1c1ccccc1 (centres undefined)	0	4	-2	1	3	.	.
CC(=O)OC1C(=O)OCC23CCC4(C)OC4C2OC2CC(OC(=O)C=CC=CC(=O)OCCC1C)C3(C)C21CO1 (centres undefined)	10	5	0	6	-3	.	.
CN1C(=O)/C(=C/c2cccn2-c2ccc3ccccc3c2)C(=O)NC1=S	9	39*	39*	6	29	39*	13
CCOc1ccccc1-n1c(O)c(C=Nc2ccc(N(CC)CC)cc2)c(=O)[nH]c1=O	4	-1	3	-17	5	44*	5
COc1cc2c(cc1OC)-c1c3c(cc4c1[C@@H](C2)N(C)CC4)OCO3	16	2	-6	-13	-1	18	.
O=C(c1ccc2nc(-c3ccco3)c(-c3ccco3)nc2c1)N1CCC2(CC1)OCCO2	21	18	14	6	0	62*	3
Cc1cc2c(cc1C)NP(=S)(c1ccccc1)N2	2	13	4	9	-2	.	.
CCC1([N+](=O)[O-])COP(=O)(NCc2cccnc2)OC1 (centres undefined)	7	4	-1	-2	-1	.	.
CC(C)N1C(=O)/C(=C/C=C/c2ccco2)C(=O)N(Cc2ccco2)C1=O	-1	22	3	23	9	38*	1
O=C1NC(=O)N(Cc2ccco2)C(=O)/C1=C\c1cccn1CCOc1ccc(Cl)cc1	-3	7	35*	4	19	40*	3
O=C(C1CCN(c2nc3ccc(Br)cc3s2)CC1)N1CCC2(CC1)OCCO2	2	1	0	-4	3	36*	26*

Source: PubChem (several laboratories)
